This is part of a sample that, as a whole, favours compounds with a hit. Of some 83,000 tested, about 20% had one in any assay.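 Growth was measured after 48 h exposure to one concentration of compound in 96-well plates. Values under 10 count as active.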 Calls of active or inactive are those of the source.
What follows are molecules tested on T-47D breast (assay: NCI-60 one-dose screen, 48 h (100 = growth as untreated, 0 = no growth, -100 = all killed)). Settings: 10 µM.
Method: Growth inhibition of the T-47D human tumor cell line is measured as a screen for anti-cancer activity. Cells are grown in 96 well plates and exposed to the test compound for 48 hours. Compounds are tested at a single concentration, which is 10^-5 M for most compounds. The reported endpoint is percent growth (GI% or GIPRCNT), where numbers from 0 - 100% represent growth inhibition, and numbers from -100% - 0 represent cell death. For example, a value of 40 represents 60% growth inhibition. A value of 0 means no net growth occurred over the course of the experiment. A value of -40 indicates 40% of cells at the beginning of the experiment died by the end of the experiment. A value of -100 means all cells are dead at the end of the experiment.
NCI-60 Human Tumor Cell Lines Screen was performed using the standard one-dose NCI protocol, which is described in more detail at https://dtp.cancer.gov/discovery_development/nci-60/default.htm.
Compounds with GIPRCNT values below 10 were considered active. Activity score was based on GIPRCNT using the following formula: […]
Score is 0 for GIPRCNT values of 100 or above, 50 for GIPRCNT values of 0, and 100 for GIPRCNT values of -100.

| Compound | growth |
| --- | --- |
| N[C@@H](CSSC[C@H](N)C(=O)Nc1ccc(OCC2CCCC2)cc1)C(=O)Nc1ccc(OCC2CCCC2)cc1 | -68.9% (active) |
| O=C(CNc1nc(-c2ccccc2)cs1)Nc1ccc(Cl)cc1[N+](=O)[O-] | -32.6% (active) |
| Cc1ccc(-c2ccc(SCC(=O)Nc3ccc(S(N)(=O)=O)cc3Br)nn2)cc1 | 35.2% (inactive) |
| COc1ccc(-c2nc(S(=O)(=O)c3ccccc3)c(S(C)(=O)=O)o2)cc1 | -64.5% (active) |
| C=C[C@@]12CN3CC[C@]1(O)[C@@](C(=O)OC)(CO2)c1[nH]c2ccccc2c1C3 | 40.8% (inactive) |
| CC(C)c1ccc(C(=O)Nc2sc3c(c2C(N)=O)CCC(=O)C3=O)cc1 | 80.3% (inactive) |
| O=C(NO)c1ccc(-c2nc3ccc4[nH]ncc4c3c3c2CCCC3)cc1 | -8.47% (active) |
| O=C(c1ccc(O)cc1)C1[C@H](c2ccccc2Br)[C@@H](c2ccccc2)NC12C(=O)Nc1ccc(Cl)cc12 (stereo not given in full) | 18.2% (inactive) |
| C=C(C)[C@@H]1CC[C@]2(C(=O)OC)CC[C@]3(C)[C@H](CC[C@@H]4[C@@]5(C)CC[C@H](N)C(C)(C)[C@@H]5CC[C@]43C)[C@@H]12 | -73.3% (active) |
| CC(=O)c1ccc(Nc2nc(SCCC(C)C)nc(-c3ccc(F)cc3)c2C#N)cc1 | 68.3% (inactive) |
| COc1cc2c(cc1OC)CN(CCCCOc1cc(O)c3c(=O)cc(-c4ccccc4)oc3c1)CC2 | 1.69% (active) |
| Cc1ccn2c(C(=O)c3ccc(Br)cc3)cc(-c3cc(-c4ccc(N(C)C)cc4)c(C#N)c(N)n3)c2c1 | 50.5% (inactive) |
| O=C(Nc1cccc(-c2cn(-c3ccc4oc(=O)ccc4c3)nn2)c1)Nc1cc(C(F)(F)F)cc(C(F)(F)F)c1 | -0.405% (active) |
| OCCNc1oc(-c2ccccc2)nc1[P+](c1ccccc1)(c1ccccc1)c1ccccc1 | 4.49% (active) |
| Brc1ccc(N/N=C/c2c[nH]c3ccccc23)nc1 | 25.7% (inactive) |
| CCNCCCn1c2c(c3cc(OC)c(OC)cc3c1=O)C(=O)c1cc3c(nc1-2)OCO3 | 31.6% (inactive) |
| Cn1c(O)c(N=Nc2nc(-c3cc4ccccc4oc3=O)cs2)c2cc(Br)ccc21 | 82.8% (inactive) |
| Cc1nc(Nc2nc(C)c3ccc(OCCN4CCOCC4)cc3n2)[nH]c(=O)c1C | -10.5% (active) |
| COc1ccc(OC)c(-c2cc(-c3c[nH]c4ccccc34)nc(N)c2C#N)c1 | 0.648% (active) |
| COc1cccc(-c2nn(-c3ccccc3)cc2-c2ccnc(NCCCNC(=O)Nc3ccc(F)cc3)c2)c1 | 4.77% (active) |

| Compound | growth |
| --- | --- |
| CCOC(=O)C1=C(N)N(c2ccc(C)cc2)C2=C(C(=O)CC(C)(C)C2)C1c1ccccc1OC (stereo not given) | 97.8% (inactive) |
| Cc1cc(C)nc(SCC(=O)Nc2ccc(S(N)(=O)=O)cc2)n1 | 105% (inactive) |
| CC1=C2C(=C[C@@](C)(COCOCCCl)[C@@H]2O)C(=O)[C@](C)(O)C12CC2 | -15.8% (active) |
| CCOc1ccc(Nc2nc3ccccc3nc2Nc2ccc(OCC)cc2)cc1 | 32.1% (inactive) |
| Cc1ccc2nc(COc3ccc(C(=O)NNC(=S)NCCc4ccccc4)cc3)[nH]c2c1 | 74% (inactive) |
| Clc1ccc(/C=N/Nc2ncnc3sc4c(c23)CCN(Cc2ccccc2)C4)cc1 | -0.297% (active) |
| CN1C/C(=C\c2ccc(O)cc2O)c2[o+]c3cc(O)ccc3cc2C1 | 3.02% (active) |
| CCOP(=O)(OCC)O[C@H]1CC[C@]2(C)[C@H]3CC[C@@H]4[C@@H]([C@](C)(O)CCC=C(C)C)CC[C@@]4(C)[C@]3(C)CC[C@H]2C1(C)C | 9.26% (active) |
| CC(=O)Nc1ccc(-c2cn(-c3cccc(C(=O)Nc4cccc(OC(F)(F)F)c4)c3)nn2)cn1 | 93.2% (inactive) |
| CNC(=O)c1cc(-c2ccc(NC(=O)Nc3ccc(C)cc3)cc2)nc2cccnc12 | 89.6% (inactive) |
| O=c1nc(-c2ccccc2)cc(-c2cc3ccccc3nc2Cl)[nH]1 | 45.5% (inactive) |
| COc1cc(Cn2c(C(F)(F)F)cc3c(Cl)ncnc32)ccn1 | 66.5% (inactive) |
| COc1ccc(/C=C/C(=O)c2ccc(N3CCN(C)CC3)cc2)c(C(F)(F)F)c1 | 39.7% (inactive) |
| Cc1cc(=O)oc2cc(OCCCCOc3ccc(/C=C/C(=O)Nc4ccc(F)c(Cl)c4)cc3)ccc12 | 67.1% (inactive) |
| O=C(Nc1cc(Cl)cc(Cl)c1)Nc1cc(Cl)cc(Cl)c1 | -18.9% (active) |
| O=C(c1ccc(Cl)cc1)C1[C@H](c2ccccc2Br)[C@@H](c2ccccc2)NC12C(=O)Nc1ccc(Cl)cc12 (stereo not given in full) | 22% (inactive) |
| CN1CCN(c2ccc(C(=O)/C=C/c3cc(Br)ccc3F)cc2)CC1 | 59.8% (inactive) |
| COc1ccc2[nH]c(=O)c(CSc3cccc(N)c3)cc2c1 | 37.5% (inactive) |
| CCCS(=O)(=O)c1oc(-c2ccc(F)cc2)nc1S(=O)(=O)c1ccc(F)cc1 | -67.9% (active) |
| O=c1oc2ccc(-c3ccc(F)cc3F)cc2c(=O)n1-c1ccc(F)cc1 | -20.5% (active) |

Source: PubChem BioAssay (NCI)
